In assay [1] the target is Estrogen receptor beta (Homo sapiens) (UniProt Q92731). The assay is described as follows: OT_ER_ERbERb_1440: Odyssey Thera (OT) 24-hour HEK293T Protein-Complementation Assay for Estrogen Receptor-beta/-beta Homodimer (AID 2283380).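 Note: scored as signal increase over DMSO baseline for both agonists and antagonists.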 The procedure, abridged:
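HEK293T cells stably expressing ER beta LBD (aa 310-547) homodimer fragment-complementation reporter, dosed 24 h. Cells formaldehyde-fixed, Draq5-stained; gain in nuclear (agonist) or nuclear plus cytoplasmic (antagonist) fluorescence versus DMSO read by laser scanning cytometry.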

Assay [2] addresses Estrogen receptor (Homo sapiens) (UniProt P03372). Nature of the assay: OT_ERa_GFPERaERE_0480: Odyssey Thera (OT) 8-hour HeLa Transcription Induction Assay for Estrogen Receptor (AID 2283381; active = hit-call score of the fitted dose curve at least 0.9, where 1 is the maximum; inactive = score below 0.9). The essentials: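 Fluorescence microscopy with high-content image analysis measures ERE-driven GFP induction in HeLa cells at 8 h post-dose. Increases fitted against DMSO baseline.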
Assay [3] has the same target. The assay is described as follows: OT_ERa_GFPERaERE_0120: Odyssey Thera (OT) 2-hour HeLa Transcription Induction Assay for Estrogen Receptor (AID 2283382). The essentials: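 Fluorescence-microscopy images of the GFP-ERα/ERE reporter, scored by high-content image algorithms, give the readout. HeLa exposure lasted 2 h, and only signal increase over DMSO was fitted.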

Assay [4] deals with Retinoic acid receptor RXR-alpha (Homo sapiens) (UniProt P19793). Nature of the assay: OT_NURR1_NURR1RXRa_0480: Odyssey Thera (OT) 8-hour HEK293T Protein Complementation Assay for Nurr1/retinoid X receptor (RXR) (AID 2283385). The procedure, abridged:
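Interaction of Nurr1 with RXRα read as reconstituted reporter fluorescence in a HEK293T fragment-complementation system, 8 h post-treatment; increase over DMSO baseline analysed.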

For assay [5] the target is unchanged. The assay is described as follows: OT_NURR1_NURR1RXRa_1440: Odyssey Thera (OT) 24-hour HEK293T Protein Complementation Assay for Nurr1/retinoid X receptor (RXR) (AID 2283386). The essentials: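 Gain in fluorescence, fitted relative to DMSO, reflects Nurr1–RXRα association in HEK293T cells after 24 h dosing. Bait and prey are each linked to a reporter-protein fragment that reassembles on interaction.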

Assay [6] addresses Peroxisome proliferator-activated receptor gamma (Homo sapiens) (UniProt P37231). Nature of the assay: OT_PPARg_PPARgSRC1_0480: Odyssey Thera (OT) 8-hour Protein-Complementation Assay for Peroxisome Proliferator-activated Receptor Gamma / SRC-1 Co-activator (AID 2283387).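 Note: nuclear to cytoplasmic split Venus YFP fluorescence ratio reporting PPARg SRC-1 interaction.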 The essentials:
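HEK293T transiently transfected with PPARg and SRC-1 fused to Venus YFP fragments, compounds 8 h at 37C. Fixed, Draq5-stained cells imaged; nuclear/cytoplasmic 488 nm fluorescence ratio over at least 350 cells per image; gain fitted versus DMSO.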

For assay [7] the target is unchanged. Nature of the assay: OT_PPARg_PPARgSRC1_1440: Odyssey Thera (OT) 24-hour Protein-Complementation Assay for Peroxisome Proliferator-activated Receptor Gamma/ SRC-1 Co-activator (AID 2283388). The essentials:
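Readout: nuclear-to-cytoplasmic 488 nm fluorescence ratio, ≥350 cells per image, 8 images per well, after 24 h compound exposure of HEK293T expressing PPARg/SRC-1 split-YFP fusions. Activity fitted in positive direction against DMSO.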

Assay [8] in a line: CEETOX_H295R_11DCORT: CeeTox H295R High-throughput Steroidogenesis Assay for 11-Deoxycortisol (11DCORT) (AID 2283432; active = hit-call score of the fitted dose curve at least 0.9, where 1 is the maximum; inactive = score below 0.9;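 for AC50: 11-deoxycortisol secreted into the medium measured by LC-MS/MS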). Conditions: actives raise or lower the signal. The essentials: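 H295R cells prestimulated 48 h with 10 uM forskolin, then exposed 48 h to chemical in 0.1% DMSO. 11-Deoxycortisol in medium quantified by HPLC-MS/MS after MTBE extraction; bidirectional fit versus DMSO. MTT viability read in same wells.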

Assay [9] can be described thus: CEETOX_H295R_OHPREG: CeeTox H295R High-throughput Steroidogenesis Assay for OH-Pregnenolone (OHPREG) (AID 2283434; active = hit-call score of the fitted dose curve at least 0.9, where 1 is the maximum; inactive = score below 0.9). Conditions: actives raise or lower the signal. The essentials:
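H295R, 10 uM forskolin pre-stim 48 h; test chemical 48 h, 0.1% DMSO final. MTBE extraction, reverse-phase C18 HPLC-ESI+ MS/MS of medium. Gain/loss vs DMSO; viability by MTT in same wells.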

A short description of assay [10]: CEETOX_H295R_OHPROG: CeeTox H295R High-throughput Steroidogenesis Assay for OH-Progesterone (OHPROG) (AID 2283435; active = hit-call score of the fitted dose curve at least 0.9, where 1 is the maximum; inactive = score below 0.9;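 for AC50: 17alpha-hydroxyprogesterone secreted into medium measured by HPLC-MS/MS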). Conditions: actives raise or lower the signal. The procedure, abridged: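 Medium steroid levels read by LC-MS/MS after 48 h chemical treatment (0.1% DMSO) of human adrenal H295R cells that had been forskolin-primed (10 uM, 48 h). Gain or loss fitted against DMSO; MTT cytotoxicity checked per well.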

The nature of assay [11]: CEETOX_H295R_CORTIC: CeeTox H295R High-throughput Steroidogenesis Assay for Corticosterone (CORTIC) (AID 2283437; active = hit-call score of the fitted dose curve at least 0.9, where 1 is the maximum; inactive = score below 0.9;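 note: corticosterone secreted into medium quantified by mass spectrometry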;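 for AC50: human H295R adrenal cells prestimulated with forskolin before chemical exposure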). To be noted: actives raise or lower the signal. The essentials: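 48 h forskolin (10 uM) prestim, then 48 h chemical exposure, final DMSO 0.1%. Readout: corticosterone in medium by LC-MS/MS after MTBE extraction. Gain/loss fit vs DMSO; MTT viability in same wells.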

The nature of assay [12]: CEETOX_H295R_CORTISOL: CeeTox H295R High-throughput Steroidogenesis Assay for Cortisol (AID 2283438; active = hit-call score of the fitted dose curve at least 0.9, where 1 is the maximum; inactive = score below 0.9). To be noted: actives raise or lower the signal. The procedure, abridged:
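Cortisol measured by HPLC-MS/MS after MTBE extraction of medium from H295R cells exposed 48 h to chemical (0.1% DMSO), following 48 h prestimulation with 10 uM forskolin. Viability assessed by MTT in the same wells.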

The nature of assay [13]: CEETOX_H295R_DOC: CeeTox H295R High-throughput Steroidogenesis Assay for DOC (AID 2283439; active = hit-call score of the fitted dose curve at least 0.9, where 1 is the maximum; inactive = score below 0.9). To be noted: actives raise or lower the signal. The essentials: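 11-Deoxycorticosterone quantified in medium by MTBE extraction and HPLC-MS/MS after 48 h chemical exposure (0.1% DMSO) of forskolin-primed (10 uM, 48 h) H295R cells. Same-well MTT viability; data fitted bidirectionally against DMSO.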

Assay [14] in a line: CEETOX_H295R_ESTRADIOL: CeeTox H295R High-throughput Steroidogenesis Assay for Estradiol (AID 2283440; active = hit-call score of the fitted dose curve at least 0.9, where 1 is the maximum; inactive = score below 0.9;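 note: estradiol secreted into medium quantified by LC-MS/MS after dansyl derivatisation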). Conditions: actives raise or lower the signal. The essentials:
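H295R, 48 h forskolin (10 uM) prestim → 48 h compound, 0.1% DMSO final. Estradiol in medium: MTBE extraction, dansyl chloride derivatization, LC-MS/MS. Fit bidirectional vs DMSO baseline; MTT viability in same wells.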

The nature of assay [15]: CEETOX_H295R_ESTRONE: CeeTox H295R High-throughput Steroidogenesis Assay for Estrone (AID 2283441; active = hit-call score of the fitted dose curve at least 0.9, where 1 is the maximum; inactive = score below 0.9). To be noted: actives raise or lower the signal. The procedure, abridged:
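Estrone secreted into medium quantified by LC-MS/MS after dansyl chloride derivatization, following 48 h chemical exposure (0.1% DMSO final) of forskolin-prestimulated (10 uM, 48 h) H295R cells; gain or loss fitted against DMSO; MTT viability in same wells.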

Assay [16] addresses Bile acid receptor (Homo sapiens) (UniProt Q96RI1). The assay is described as follows: OT_FXR_FXRSRC1_0480: Odyssey Thera (OT) 8-hour HEK293T Protein-Complementation Assay for Farnesoid X receptor/SRC-1 Co-activator (AID 2283383). The procedure, abridged:
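Binding of FXR to coactivator SRC-1 was read as fluorescence from a reconstituted split reporter in HEK293T cells, 8 h after chemical addition. Only increases in signal versus DMSO were fit.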

Assay [17] has the same target. Nature of the assay: OT_FXR_FXRSRC1_1440: Odyssey Thera (OT) 24-hour HEK293T Protein-Complementation Assay for Farnesoid X receptor/SRC-1 Co-activator (AID 2283384). The procedure, abridged:
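Protein-fragment complementation: FXR and SRC-1 fused to reporter fragments that reassemble on interaction, read by fluorescence intensity. Human HEK293T cells measured 24 h post-dose; positive-direction fit versus DMSO.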

Records with an inconclusive call do not appear. A structure can be active in one record and inactive in another. Active and inactive are the calls of the source. Rule for the calls, unless noted: active = hit-call score of the fitted dose curve at least 0.9, where 1 is the maximum; inconclusive = response in the unintended direction; inactive = score below 0.9.

Estrogen receptor (Homo sapiens), sequence (P03372 whole entry, looked up): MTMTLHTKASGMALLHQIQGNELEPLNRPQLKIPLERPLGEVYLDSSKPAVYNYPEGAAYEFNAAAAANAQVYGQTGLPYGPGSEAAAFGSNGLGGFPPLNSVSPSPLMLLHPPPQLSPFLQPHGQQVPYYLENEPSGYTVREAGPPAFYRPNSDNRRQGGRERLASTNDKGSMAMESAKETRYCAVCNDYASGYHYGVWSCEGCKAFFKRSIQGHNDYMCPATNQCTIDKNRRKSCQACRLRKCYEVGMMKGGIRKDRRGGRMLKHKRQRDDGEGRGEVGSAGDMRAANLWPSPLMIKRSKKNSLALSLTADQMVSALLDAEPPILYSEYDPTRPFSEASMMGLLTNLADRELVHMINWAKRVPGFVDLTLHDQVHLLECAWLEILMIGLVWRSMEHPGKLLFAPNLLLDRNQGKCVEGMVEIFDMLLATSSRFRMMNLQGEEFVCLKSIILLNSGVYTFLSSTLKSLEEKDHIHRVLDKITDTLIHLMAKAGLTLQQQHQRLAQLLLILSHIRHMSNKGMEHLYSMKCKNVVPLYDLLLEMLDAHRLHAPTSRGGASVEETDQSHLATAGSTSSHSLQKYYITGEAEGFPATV
Retinoic acid receptor RXR-alpha (Homo sapiens), sequence (P19793 whole entry, looked up, the tested form may be a part): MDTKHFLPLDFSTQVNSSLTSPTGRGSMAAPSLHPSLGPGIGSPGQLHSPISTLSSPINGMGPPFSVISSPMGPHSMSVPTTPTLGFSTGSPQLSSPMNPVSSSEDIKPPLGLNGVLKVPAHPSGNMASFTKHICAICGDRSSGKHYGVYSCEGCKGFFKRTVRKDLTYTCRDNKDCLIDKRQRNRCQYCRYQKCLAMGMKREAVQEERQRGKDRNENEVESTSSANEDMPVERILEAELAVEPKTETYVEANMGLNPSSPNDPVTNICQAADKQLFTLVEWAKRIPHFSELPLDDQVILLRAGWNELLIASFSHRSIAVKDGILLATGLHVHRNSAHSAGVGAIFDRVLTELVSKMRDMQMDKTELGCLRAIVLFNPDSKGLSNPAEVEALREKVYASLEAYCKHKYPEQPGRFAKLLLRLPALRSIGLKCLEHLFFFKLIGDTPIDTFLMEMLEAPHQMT
Bile acid receptor (Homo sapiens), sequence (Q96RI1 whole entry, looked up): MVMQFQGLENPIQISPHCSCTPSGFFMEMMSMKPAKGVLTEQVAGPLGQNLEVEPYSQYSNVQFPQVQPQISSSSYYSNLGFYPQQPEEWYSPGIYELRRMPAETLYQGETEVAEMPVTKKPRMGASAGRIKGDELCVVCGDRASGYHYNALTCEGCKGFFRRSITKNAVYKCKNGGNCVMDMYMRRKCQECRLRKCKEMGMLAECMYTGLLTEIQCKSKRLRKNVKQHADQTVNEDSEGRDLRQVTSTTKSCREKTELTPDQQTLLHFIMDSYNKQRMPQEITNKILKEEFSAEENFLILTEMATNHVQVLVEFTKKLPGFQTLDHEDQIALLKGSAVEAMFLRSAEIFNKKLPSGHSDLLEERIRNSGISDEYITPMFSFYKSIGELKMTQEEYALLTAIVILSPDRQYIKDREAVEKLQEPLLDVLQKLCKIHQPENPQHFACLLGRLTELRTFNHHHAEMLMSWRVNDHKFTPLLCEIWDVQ
Peroxisome proliferator-activated receptor gamma (Homo sapiens), sequence (P37231 whole entry, looked up, the tested form may be a part): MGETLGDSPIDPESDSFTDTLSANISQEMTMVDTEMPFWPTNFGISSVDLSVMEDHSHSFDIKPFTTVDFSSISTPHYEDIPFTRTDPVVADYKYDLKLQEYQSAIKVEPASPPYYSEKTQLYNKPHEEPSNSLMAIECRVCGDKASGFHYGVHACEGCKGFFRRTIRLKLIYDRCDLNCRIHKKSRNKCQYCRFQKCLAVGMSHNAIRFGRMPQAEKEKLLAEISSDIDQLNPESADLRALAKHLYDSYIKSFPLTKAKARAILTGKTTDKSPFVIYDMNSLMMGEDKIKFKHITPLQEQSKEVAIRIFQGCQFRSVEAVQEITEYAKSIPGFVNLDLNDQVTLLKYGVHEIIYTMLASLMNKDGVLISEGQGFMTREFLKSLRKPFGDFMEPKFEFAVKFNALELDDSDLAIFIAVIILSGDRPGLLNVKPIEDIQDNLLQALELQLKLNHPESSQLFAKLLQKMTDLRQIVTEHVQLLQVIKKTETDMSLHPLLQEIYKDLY
Estrogen receptor beta (Homo sapiens), sequence (Q92731 whole entry, looked up, the tested form may be a part): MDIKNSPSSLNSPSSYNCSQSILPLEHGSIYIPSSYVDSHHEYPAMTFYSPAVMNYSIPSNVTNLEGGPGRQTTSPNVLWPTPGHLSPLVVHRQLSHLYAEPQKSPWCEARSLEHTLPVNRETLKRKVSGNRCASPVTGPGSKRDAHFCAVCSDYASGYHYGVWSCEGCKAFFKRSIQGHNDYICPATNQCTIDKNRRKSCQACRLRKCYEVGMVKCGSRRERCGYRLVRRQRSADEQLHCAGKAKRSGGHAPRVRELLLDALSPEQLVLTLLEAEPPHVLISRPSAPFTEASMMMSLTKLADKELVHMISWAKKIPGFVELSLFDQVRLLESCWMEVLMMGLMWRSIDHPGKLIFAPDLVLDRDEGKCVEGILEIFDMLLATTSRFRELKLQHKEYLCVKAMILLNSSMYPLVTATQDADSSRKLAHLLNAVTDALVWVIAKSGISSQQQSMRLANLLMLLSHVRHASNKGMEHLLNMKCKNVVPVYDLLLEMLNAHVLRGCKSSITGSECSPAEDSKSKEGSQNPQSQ

For `O=c1[nH]c2ccc(S(=O)CCN3CCC(Cc4ccc(F)cc4)CC3)cc2o1` (stereo unspecified), the call in [1], in assay [2], in [3], in assay [4], in [5] and in [6] was inactive. Further, the call in [7], in assay [13], in assay [14] and in assay [15] was inactive. The AC50 – broadly, the concentration at which the activity in the assay is half-maximal – in assay [8] is 5.59 µM (active); in assay [9], 3.63 µM (active); in [10], 5.68 µM (active); in assay [11] it was 1.56 µM (active); in [12], 6.88 µM (active).

Take `Cn1cnc([N+](=O)[O-])c1Sc1ncnc2nc[nH]c12`: the compound was classed as inactive in [1], in [2], in assay [3], in [4], in [5] and in assay [6]. In assay [7], the compound was called inactive.

As to `COCCOCCOCCOC`, the result in [1], in [16], in [17], in assay [4], in assay [5] and in [6] was inactive. For the same compound, the call in [7] was inactive.

Take `CN(C)c1ccc(Cc2ccc(N(C)C)cc2)cc1`: the compound was called inactive in assay [1], in [17], in assay [4], in assay [5], in assay [6] and in [7]. Moreover, the compound was classed as inactive in assay [8], in assay [9], in assay [10], in assay [12] and in [13]. Also, the results for the AC50 in assay [16] and in assay [4] were 28 µM (active) and 35.1 µM (active), respectively.

As to `Nc1cccc(N)c1`, the result in assay [1], in assay [16], in [4], in [5], in [6] and in assay [7] was inactive. Besides, in assay [17], the AC50 is 78.8 µM (active).

In the case of `NC(=O)NO`, the compound was classed as inactive in [1], in [4] and in [5].

Consider `C=CCCCCCCCCC(=O)O`, for which the compound was called inactive in [1], in [2], in [3], in assay [4], in [5] and in assay [6]. For the same compound, the compound was called inactive in assay [7], in [8], in assay [10], in [11], in assay [12] and in [13]. In addition, the result in [14] and in assay [15] was inactive. Also, the AC50 in assay [9] is 36.5 µM (active).

In the case of `CC(C)CCO`, the compound was called inactive in assay [1], in assay [2], in [3], in assay [5], in assay [6] and in assay [7].

Consider `CC(=O)OC[C@H]1O[C@@](COC(C)=O)(O[C@H]2O[C@H](COC(C)=O)[C@@H](OC(C)=O)[C@H](OC(C)=O)[C@H]2OC(C)=O)[C@@H](OC(C)=O)[C@@H]1OC(C)=O`, for which the call in assay [1], in [4] and in [5] was inactive.

With `CCCCCCCCCCCCCCCO`, the outcome in assay [1], in assay [16], in assay [4], in assay [5], in assay [6] and in assay [7] was inactive. In addition, the call in [9] and in assay [10] was inactive.

Turning to `O=C(O)CCN(C1(C(=O)NO)CCCC1)S(=O)(=O)c1ccc(Oc2ccc(F)cc2)cc1`, the compound was called inactive in assay [1], in assay [4], in assay [5], in [6] and in [7].

On to `CC(=O)c1ccc2c(c1)[C@H](NC(=O)c1ccc(F)cc1)[C@@H](O)C(C)(C)O2`, for which the call in [6] and in assay [7] was inactive.

These data come from PubChem BioAssay (EPA / NIEHS).
